Results: ChEMBL document CHEMBL3433997, “St. Jude Leishmania screening dataset” (2016)

What was measured:
Format in all cases: functional
[1] = biological target: Solute carrier family 2, facilitated glucose transporter member 1 (Homo sapiens) (UniProt P11166); experiment: ST_JUDE_LEISH: Cytotoxicity at 2uM final concentration against transgenic Leishmania Mexicana promastigotes LmGLUT1 that are glucose transport deficient and complemented with the human glucose transporter GLUT1. Activity is measured by DNA content using SYBR green in vitro
Solute carrier family 2, facilitated glucose transporter member 1 (Homo sapiens), sequence (P11166 whole entry): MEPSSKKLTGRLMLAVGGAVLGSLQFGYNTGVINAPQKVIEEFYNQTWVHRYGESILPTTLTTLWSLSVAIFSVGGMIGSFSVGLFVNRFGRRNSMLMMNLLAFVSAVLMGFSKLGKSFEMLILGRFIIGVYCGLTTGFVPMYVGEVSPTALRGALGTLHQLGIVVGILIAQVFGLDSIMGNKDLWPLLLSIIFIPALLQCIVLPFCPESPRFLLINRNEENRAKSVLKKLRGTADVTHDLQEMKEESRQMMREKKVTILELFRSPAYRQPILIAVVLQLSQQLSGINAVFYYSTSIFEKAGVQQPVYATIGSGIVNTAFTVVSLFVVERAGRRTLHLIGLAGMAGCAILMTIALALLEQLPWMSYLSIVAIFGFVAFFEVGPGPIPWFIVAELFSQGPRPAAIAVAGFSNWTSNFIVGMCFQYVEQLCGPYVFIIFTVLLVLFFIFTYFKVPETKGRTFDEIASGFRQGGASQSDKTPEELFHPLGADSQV

[2] = biological target: Hexose transporter 1 (Plasmodium falciparum) (UniProt O97467); experiment: ST_JUDE_LEISH: Cytotoxicity at 2uM final concentration against transgenic Leishmania Mexicana promastigotes LmPfHT that are glucose transport deficient and complemented with the Plasmodium falciparum hexose transporter. Activity is measured by DNA content using SYBR green in vitro
[3] = biological target: Glucose transporter (Leishmania mexicana) (UniProt O61059); experiment: ST_JUDE_LEISH: Cytotoxicity at 2uM final concentration against transgenic Leishmania Mexicana promastigotes LmGT2 that are glucose transport deficient and complemented with the L. Mexicana glucose transporter 2. Activity is measured by DNA content using SYBR green in vitro

| SMILES | inhibition [1] | inhibition [2] | inhibition [3] |
| --- | --- | --- | --- |
| O=S(=O)(NC1CCN(c2ccnc3cc(Cl)ccc23)C1)c1cccc(F)c1 (stereo unspecified) | 10.1% | 9.98% | 11.4% |
| NC1CCCN(Cc2ccc(-c3ccc(-c4nc5cc(F)ccc5[nH]4)s3)cc2)C1 (stereo unspecified) | 2.77% | 3.22% | 3.45% |
| C=CCOC(=O)N1CCC(CNCc2ccc(-c3cccc(-c4nc5ccccc5[nH]4)c3)cc2)C1 (stereo unspecified) | 3.24% | 1.73% | 3.33% |
| O=C(Nc1cccc(CCNCc2ccccc2)c1)Nc1cccc2ccccc12 | 10.3% | 11% | 10.9% |
| CC(=O)Nc1cccc(Nc2c3ccccc3nc3ccccc23)c1 | 1.69% | 3.82% | 0.54% |
| COc1nc2c(N3CCN(CCNCc4ccc5c(n4)NC(=O)CO5)CC3)ccnc2cc1F | 4.21% | 2.44% | 0.39% |
| COc1c(F)ccc2ncc(Cl)c(CCN3CCC(NCc4ccc5c(n4)NC(=O)CS5)CC3)c12 | 6.45% | 6.77% | -2.91% |
| CN(C)CCOc1cc(NC(=O)Nc2ccc(-c3ccncc3)c(C(F)(F)F)c2)ccc1Cl | 9.9% | 9.02% | 9.08% |
| CCOc1ccccc1CCNCC1CCN(CC2CCCCC2)CC1 | 1.97% | -2.9% | 2.88% |
| CCCc1cn2c3c(cc(C(=O)N[C@@H](Cc4ccccc4)[C@H](O)CNC4CCCCC4)cc13)N(CC)S(=O)(=O)CC2 | 0.5% | 0.94% | -0.79% |
| Cc1cccc2nc(-c3cccc(-c4cccc(CNCc5cccc(N)c5)c4)c3)[nH]c12 | 1.24% | 2.66% | 1.47% |
| Cc1cc(N(C)C2CCN(CC3CCCCC3)C2)nc(Nc2ccc(Cl)cc2)n1 (stereo unspecified) | 7.35% | 5.97% | 4.28% |
| COc1cccc(-c2cc(C(=O)NC3CCC(N4CCC(c5ccccc5C)CC4)CC3)[nH]n2)c1 (stereo unspecified) | 6.55% | 14.6% | 5.13% |
| O=S(=O)(c1ccc(OCc2ccc(Cl)cc2)cc1)c1cc2c(cc1OCc1ccccc1)CCN(C1CCC1)CC2 | 7.19% | 4.84% | 7.79% |
| O=C(/C=C/c1ccc(Cl)c(Cl)c1)N1CCC(NCc2c[nH]c3ccccc23)CC1 | 1.33% | 1.05% | 1.05% |
| CC(C)CC(C)NC(=O)C1Cc2c([nH]c3ccc(F)cc23)C2(CCN(Cc3ccccc3)CC2)N1 (stereo unspecified) | 7.56% | 12.3% | 7.75% |

| SMILES | inhibition [1] | inhibition [2] | inhibition [3] |
| --- | --- | --- | --- |
| CCN(CC)CCN(Cc1ccc(-c2ccc(C(F)(F)F)cc2)cc1)C(=O)CN1C(CCc2cccc(F)c2F)=NS(=O)(=O)c2ccccc21 | -0.85% | -0.42% | -3.12% |
| CCc1cccc(NC(=O)/C=C/c2ccc3c(c2)CN(C)CC3)c1 | 4.53% | 2.31% | 10.2% |
| c1ccc2c3c(ccc2c1)Sc1c(ccc2ccccc12)N3 | 6.27% | 5.61% | 5.33% |
| COc1cc(NC2CCCC(NCc3cn(S(=O)(=O)c4ccccc4)c4ccccc34)C2)nc2ccccc12 (stereo unspecified) | 1.09% | 2.28% | 2.67% |
| Cc1cnc(-c2ccc(NC(=O)N3CCc4cc5nccc(N6CCN7CCC[C@H]7C6)c5cc43)c3ccccc23)o1 | 3.29% | 3.79% | 4.04% |
| CCCC(CNCc1cccc(OC(F)(F)C(F)F)c1)CNc1cc(=O)c2ccccc2[nH]1 (stereo unspecified) | -0.75% | -0.41% | -4.05% |
| OCCNc1nc(Nc2ccc(F)cc2)nc2ccccc12 | 3.51% | 3.35% | 2.07% |
| CC(C)C[C@H](NC(=O)c1ccc(OCCN2CCOCC2)cc1)C(=O)NC(/C=N/N1CCCC1=O)C(C)C (stereo partly specified) | 2.27% | 3.56% | 2.49% |
| COc1ccc(Nc2ncc3c(-c4ccc(NC(=O)c5cccc(C(F)(F)F)c5)cc4)c[nH]c3n2)cc1OC | 0.57% | -0.05% | -0.51% |
| CC(Oc1ccc(Cl)cc1)C(=O)Nc1cc(C(F)(F)F)ccc1-n1cncn1 (stereo unspecified) | 2.69% | 3.5% | 3.88% |
| Cc1cccc(C(=O)Nc2ccnc(N3CCC(N(C)Cc4cccc(C#N)c4)CC3)c2)c1 | 4.5% | 5.56% | 4.5% |
| COc1cc(NC(=O)CCCN2CCN(c3cccc(Cl)c3Cl)CC2)ccc1N1CCN(C(C)C)CC1 | -2.72% | 0.8% | -0.51% |
| CCOc1c(N2CCN(CCCCNC(=O)c3ccc(NC(=O)c4ccc(Cl)cc4)cc3)CC2)ccc2ccccc12 | 0.72% | 0.48% | 0.9% |
| Oc1ccc2nc(NCCCc3ccccc3)nc(NCCc3ccccc3)c2c1 | 3.71% | 4.97% | -0.15% |
| N=c1n(Cc2ccccc2)c2ccccc2n1CC(O)c1ccc(Cl)c(Cl)c1 (stereo unspecified) | -0.72% | 1.71% | 1.3% |
| O=C(C=Cc1cn(-c2ccccc2)nc1-c1ccccc1)N1CCN(c2ccncc2)CC1 | 5.75% | 5.64% | 4.62% |
